Data reported in PubChem BioAssay (NCI).
This is part of a sample that, as a whole, favours compounds with a hit. Of some 79,000 tested, about 15% had one in any assay. Unmarked numbers belong to inactive results. Activity calls are given as the source filed them. No stated cut-off is given here; in the data, active means growth inhibition above about 70%; inactive means the rest.

experiment: NCI Yeast Anticancer Drug Screen. Data for the mec2-1 strain (AID 157); conditions: S. cerevisiae mec2-1 strain, at 1.2 µM, hits give high values
Outline: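 Readout is yeast growth inhibition, normalised to vehicle-treated controls, in the mec2-1 strain exposed to compound.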

Going from CN(C)c1ccc(C2CC(C)(O)Oc3cc4c(cc32)OCO4)cc1 (stereo unspecified) to COc1cc(CSc2ccc(O)cc2)cc(O)c1O, the growth inhibition rises from -6% to 4%.

Compared with O=P(NC1CCCCC1)(OCc1ccccc1)OCc1ccccc1, O=C(/C=C(/c1ccccc1)N1CCCCC1)c1ccccc1 is lower in growth inhibition: 1% for the first, -4% for the second.

Compared with COc1oc(C(=O)NC2CCCCC2)c(-c2ccc(Cl)cc2)c1S(=O)(=O)c1ccccc1, COC1=C(OC)C(=O)C(Sc2ccc3ccccc3c2)=CC1=O is lower in growth inhibition: 1% for the first, -69% for the second.

First: C[Si](C)(C)/C=C/CCNC(C#N)c1ccccc1 (stereo unspecified)
Second: CNCCCNc1c2ccccc2nc2cccc([N+](=O)[O-])c12
The growth inhibition of the first is lower: -21% for the first, 41% for the second.

Compared with CCOc1ccc(NC(=O)C2=C(C)NC(C)=C(C(=O)Nc3ccc(OCC)cc3)C2c2cccc([N+](=O)[O-])c2)cc1, CCOC(=O)C1N=[N+](c2ccccc2)C(=O)/C1=C\n1c(=S)[nH]c2ccc([N+](=O)[O-])cc21 (stereo unspecified) is higher in growth inhibition: -1% for the first, 1% for the second.

Compared with CN(C)CCOC1(Cc2ccc(F)cc2)CCC(C(C)(C)C)CC1 (stereo unspecified), Cc1ccc(CC2(OCCN(C)C)CCC(C(C)(C)C)CC2)cc1 (stereo unspecified) is higher in growth inhibition: -12% for the first, -7% for the second.

First: CC1(C)CC(=O)C(/C=N/c2nc(-c3ccccc3)cs2)=C(O)C1
Second: Cc1sc2ccc3ccccc3c2[n+]1C
The growth inhibition of the first is higher: 2% for the first, -31% for the second.

First: CC(=O)Nc1ccc2c(c1)Cc1cc(N=C3C=CC(=O)O3)ccc1-2
Second: O=C(NNc1ccccc1)c1ccc(Cl)c(Cl)c1
The growth inhibition of the first is higher: 19% for the first, -4% for the second.

Compared with O=C1C=C(Cl)C(=O)C(c2ccc(Cl)cc2)=C1, Cc1ccc(Cl)cc1NC(=O)OCCN(C)C(=O)Nc1cc(Cl)ccc1C is lower in growth inhibition: 0% for the first, -28% for the second.

Going from CCCCCCCCCCCC(O)S(=O)(=O)O (stereo unspecified) to CCCC/C=C/C(C)(C(=O)OCC)C(=O)OCC, the growth inhibition falls from -1% to -2%.

First: CC(C)OC(=O)c1ccc(CCc2cc(O)c(Br)cc2O)cc1
Second: CCc1cc(O)c(Cl)c(C)c1Cl
The growth inhibition of the first is higher: 6% for the first, -8% for the second.

First: CSc1nc(C)c(CCOC(C)=O)c(N=P(c2ccccc2)(c2ccccc2)c2ccccc2)n1
Second: COc1nc2c(c(=O)n1C)N=C(c1ccccc1)[C@H](C(CC(=O)c1ccccc1)c1ccccc1)C(c1ccccc1)N2 (stereo partly specified)
The growth inhibition of the first is higher: 12% for the first, -16% for the second.

Compared with CS(=O)(=O)SCc1ccc([N+](=O)[O-])cc1, Nc1cc(N)c(N=Nc2cccc3c(S(=O)(=O)O)cccc23)cc1N=Nc1cc([N+](=O)[O-])ccc1O is lower in growth inhibition: 3% for the first, 1% for the second.

Compared with Cc1cc(-c2cc(C)c(O)c(C(C)(C)C)c2)cc(C(C)(C)C)c1O, CCc1c(Cl)c(C)cc(O)c1Cl is higher in growth inhibition: -30% for the first, -10% for the second.

Going from Nc1ccc(F)cc1S to Nc1ncnc2c1ncn2C1OC(CO)CC1O (stereo unspecified), the growth inhibition rises from -16% to -7%.

Going from Brc1ccccc1-c1ncc(-c2ccccc2)o1 to Cc1nc2ccccc2nc1NNc1ccccc1, the growth inhibition falls from 7% to -2%.

Compared with COc1cc(C2SCC(=O)N2c2ccc(-c3ccc(-n4c(-c5ccccc5)nc5ccccc5c4=O)cc3)cc2)ccc1O (stereo unspecified), CCc1nc2ccc(NCCN(C)C)c3c(=O)c4ccccc4n1c23 is higher in growth inhibition: 0% for the first, 25% for the second.

Compared with CNC(=O)OCc1c(COC(=O)NC)c2n(c1C)-c1ccc(OC)cc1CCC2, CCCC(=O)Oc1ccc(/C=N/NC(N)=S)nc1 is higher in growth inhibition: -61% for the first, -3% for the second.

Compared with C[C@]12CC[C@H](O)CC1=CC[C@@H]1C2CC[C@]2(C)C(=O)NC(=O)CC12 (stereo partly specified), COc1c(O)c(C=O)c(Br)c(C=O)c1O is higher in growth inhibition: -23% for the first, 3% for the second.

same assay, conditions: S. cerevisiae mec2-1 strain, at 3.7 µM, hits give high values

First: CN(C)c1ccc(C2CC(C)(O)Oc3cc4c(cc32)OCO4)cc1 (stereo unspecified)
Second: COc1cc(CSc2ccc(O)cc2)cc(O)c1O
The growth inhibition of the first is higher: 0% for the first, -1% for the second.

Compared with O=P(NC1CCCCC1)(OCc1ccccc1)OCc1ccccc1, O=C(/C=C(/c1ccccc1)N1CCCCC1)c1ccccc1 is lower in growth inhibition: 1% for the first, -5% for the second.

Going from COc1oc(C(=O)NC2CCCCC2)c(-c2ccc(Cl)cc2)c1S(=O)(=O)c1ccccc1 to COC1=C(OC)C(=O)C(Sc2ccc3ccccc3c2)=CC1=O, the growth inhibition falls from 3% to -40%.

First: C[Si](C)(C)/C=C/CCNC(C#N)c1ccccc1 (stereo unspecified)
Second: CCc1nc2ccc(NCCN(C)C)c3c(=O)c4ccccc4n1c23
The growth inhibition of the first is lower: -23% for the first, 26% for the second.

First: CCOc1ccc(NC(=O)C2=C(C)NC(C)=C(C(=O)Nc3ccc(OCC)cc3)C2c2cccc([N+](=O)[O-])c2)cc1
Second: CCOC(=O)C1N=[N+](c2ccccc2)C(=O)/C1=C\n1c(=S)[nH]c2ccc([N+](=O)[O-])cc21 (stereo unspecified)
The growth inhibition of the first is lower: -2% for the first, 1% for the second.

First: CN(C)CCOC1(Cc2ccc(F)cc2)CCC(C(C)(C)C)CC1 (stereo unspecified)
Second: Cc1ccc(CC2(OCCN(C)C)CCC(C(C)(C)C)CC2)cc1 (stereo unspecified)
The growth inhibition of the first is higher: -10% for the first, -11% for the second.

Going from CC1(C)CC(=O)C(/C=N/c2nc(-c3ccccc3)cs2)=C(O)C1 to Cc1sc2ccc3ccccc3c2[n+]1C, the growth inhibition falls from 2% to -36%.

Going from CC(=O)Nc1ccc2c(c1)Cc1cc(N=C3C=CC(=O)O3)ccc1-2 to O=C(NNc1ccccc1)c1ccc(Cl)c(Cl)c1, the growth inhibition falls from 31% to -3%.

Going from O=C1C=C(Cl)C(=O)C(c2ccc(Cl)cc2)=C1 to Cc1ccc(Cl)cc1NC(=O)OCCN(C)C(=O)Nc1cc(Cl)ccc1C, the growth inhibition falls from 34% to -34%.

First: CCCCCCCCCCCC(O)S(=O)(=O)O (stereo unspecified)
Second: CCCC/C=C/C(C)(C(=O)OCC)C(=O)OCC
The growth inhibition of the first is higher: 0% for the first, -4% for the second.

First: CC(C)OC(=O)c1ccc(CCc2cc(O)c(Br)cc2O)cc1
Second: CCc1cc(O)c(Cl)c(C)c1Cl
The growth inhibition of the first is higher: 20% for the first, -5% for the second.

Going from CSc1nc(C)c(CCOC(C)=O)c(N=P(c2ccccc2)(c2ccccc2)c2ccccc2)n1 to COc1nc2c(c(=O)n1C)N=C(c1ccccc1)[C@H](C(CC(=O)c1ccccc1)c1ccccc1)C(c1ccccc1)N2 (stereo partly specified), the growth inhibition falls from 8% to -9%.

Going from CS(=O)(=O)SCc1ccc([N+](=O)[O-])cc1 to Nc1cc(N)c(N=Nc2cccc3c(S(=O)(=O)O)cccc23)cc1N=Nc1cc([N+](=O)[O-])ccc1O, the growth inhibition falls from 4% to -11%.

Going from Cc1cc(-c2cc(C)c(O)c(C(C)(C)C)c2)cc(C(C)(C)C)c1O to CCc1c(Cl)c(C)cc(O)c1Cl, the growth inhibition rises from -23% to 1%.

First: Nc1ccc(F)cc1S
Second: Nc1ncnc2c1ncn2C1OC(CO)CC1O (stereo unspecified)
The growth inhibition of the first is lower: -15% for the first, -8% for the second.

First: Brc1ccccc1-c1ncc(-c2ccccc2)o1
Second: Cc1nc2ccccc2nc1NNc1ccccc1
The growth inhibition of the first is lower: -23% for the first, 0% for the second.

Compared with COc1cc(C2SCC(=O)N2c2ccc(-c3ccc(-n4c(-c5ccccc5)nc5ccccc5c4=O)cc3)cc2)ccc1O (stereo unspecified), CNC(=O)OCc1c(COC(=O)NC)c2n(c1C)-c1ccc(OC)cc1CCC2 is lower in growth inhibition: -1% for the first, -29% for the second.

First: C[C@]12CC[C@H](O)CC1=CC[C@@H]1C2CC[C@]2(C)C(=O)NC(=O)CC12 (stereo partly specified)
Second: COc1c(O)c(C=O)c(Br)c(C=O)c1O
The growth inhibition of the first is lower: -24% for the first, 6% for the second.

CCCC(=O)Oc1ccc(/C=N/NC(N)=S)nc1 showed a growth inhibition of -2%.

With CNCCCNc1c2ccccc2nc2cccc([N+](=O)[O-])c12 the growth inhibition was 87% (active).
